These results are taken from PubChem BioAssay (EPA / NIEHS).

Read-out in test [1]: Nuclear factor erythroid 2-related factor 2 (Homo sapiens) (UniProt Q16236)
As to the kind of experiment: LTEA_HepaRG_NFE2L2: Life Technologies and Expression Analysis (LTEA) Assay for Nuclear factor erythroid 2-related factor 2 (NFE2L2) Transcription Factor using HepaRG (AID 2283527).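 Note: TaqMan qRT-PCR transcript level normalised to ACTB GAPDH and POLR2A housekeeping genes.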 The conditions noted are these: mRNA level, 48 h; actives raise or lower the signal. Summed up: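 Differentiated human HepaRG cells in serum-free induction medium were exposed for 48 h to eight concentrations (top 100 uM, half-log dilutions, 0.5% DMSO), in duplicate. NFE2L2 mRNA was quantified by TaqMan qRT-PCR, normalized to ACTB, GAPDH and POLR2A, with bidirectional fitting versus DMSO.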

Read-out in test [2]: succinate dehydrogenase complex iron sulfur subunit B (SDHB), SDHB (gene 6390)
As to the kind of experiment: LTEA_HepaRG_SDHB: Life Technologies and Expression Analysis (LTEA) Assay for succinate dehydrogenase complex iron sulfur subunit B (SDHB) using HepaRG (AID 2283528). The following applies: mRNA level, 48 h; actives raise or lower the signal. Summed up:
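HepaRG cells (~100,000/well, plated 48 h) exposed in duplicate for 48 h in serum-free induction medium to 8-point half-log series from 100 uM in 0.5% DMSO; mRNA by qRT-PCR normalised to ACTB, GAPDH, POLR2A; bidirectional fit versus DMSO.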

Read-out in test [3]: Signal transducer and activator of transcription 3 (Homo sapiens) (UniProt P40763)
The test can be described thus: LTEA_HepaRG_STAT3: Life Technologies and Expression Analysis (LTEA) Assay for Signal transducer and activator of transcription (STAT3) using HepaRG (AID 2283529). The conditions noted are these: mRNA level, 48 h; actives raise or lower the signal. An outline of the steps:
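Differentiated human HepaRG cells in serum-free induction medium were exposed in duplicate for 48 h to eight half-log concentrations up to 100 uM in 0.5% DMSO. STAT3 mRNA was quantified by TaqMan qRT-PCR, normalized to ACTB, GAPDH and POLR2A, and fitted bidirectionally against DMSO.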

Read-out in test [4]: solute carrier (SLCO1B1), SLCO1B1 (gene 10599)
As to the kind of experiment: LTEA_HepaRG_SLCO1B1: Life Technologies and Expression Analysis (LTEA) Assay for solute carrier (SLCO1B1) using HepaRG (AID 2283530). The following applies: mRNA level, 48 h; actives raise or lower the signal. An outline of the steps: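 Gain or loss of SLCO1B1 mRNA is fitted against the 0.5% DMSO vehicle in human HepaRG liver cells treated 48 h at up to 100 uM in half-log steps. Expression comes from qRT-PCR normalized to endogenous controls.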

Read-out in test [5]: Transforming Growth Factor (TGFA), TGFA (gene 7039)
As to the kind of experiment: LTEA_HepaRG_TGFA: Life Technologies and Expression Analysis (LTEA) Assay for Transforming Growth Factor (TGFA) using HepaRG (AID 2283532). The conditions noted are these: mRNA level, 48 h; actives raise or lower the signal. Summed up:
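Differentiated human HepaRG cells, plated 48 h then switched to serum-free induction medium, were exposed in duplicate for 48 h to 8-point half-log series from 100 uM in 0.5% DMSO. TGFA mRNA measured by qRT-PCR, normalized to ACTB/GAPDH/POLR2A, bidirectional fit versus DMSO.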

Read-out in test [6]: Transforming Growth Factor (TGFB1), TGFB1 (gene 7040)
The test can be described thus: LTEA_HepaRG_TGFB1: Life Technologies and Expression Analysis (LTEA) Assay for Transforming Growth Factor (TGFB1) Transporter using HepaRG (AID 2283533). The conditions noted are these: mRNA level, 48 h; actives raise or lower the signal. Summed up: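 Expression change of TGFB1 in human HepaRG cells is measured after a 48 h chemical exposure, up to 100 uM in 0.5% DMSO vehicle. Curves are fitted in both directions relative to the DMSO baseline.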

Read-out in test [7]: TIMP1, TIMP1 (gene 7076)
The test can be described thus: LTEA_HepaRG_TIMP1: Life Technologies and Expression Analysis (LTEA) Assay for TIMP1 using HepaRG (AID 2283534). The conditions noted are these: mRNA level, 48 h; actives raise or lower the signal. An outline of the steps:
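We dosed human liver HepaRG cultures for 48 hours with up to 100 uM test chemical and measured TIMP1 expression by qRT-PCR. Activity in either direction is fitted relative to the 0.5% DMSO vehicle.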

Read-out in test [8]: Tumor necrosis factor receptor 1 (TNFRSF1A), TNFRSF1A (gene 7132)
As to the kind of experiment: LTEA_HepaRG_TNFRSF1A: Life Technologies and Expression Analysis (LTEA) Assay for Tumor necrosis factor receptor 1 (TNFRSF1A) using HepaRG (AID 2283535). The conditions noted are these: mRNA level, 48 h; actives raise or lower the signal. Summed up: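 Expression of TNFRSF1A in human HepaRG liver cells was measured by qRT-PCR 48 h after chemical dosing (maximum 100 uM). Bidirectional curve fitting used 0.5% DMSO as baseline.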

Read-out in test [9]: Cellular tumor antigen p53 (Homo sapiens) (UniProt P04637)
The test can be described thus: LTEA_HepaRG_TP53: Life Technologies and Expression Analysis (LTEA) Assay for Tumor Protein P53 (TP53) using HepaRG (AID 2283537). The conditions noted are these: mRNA level, 48 h; actives raise or lower the signal. An outline of the steps:
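Differentiated HepaRG cells in serum-free induction medium exposed 48 h in duplicate to 8 half-log concentrations, top 100 uM, 0.5% DMSO. TP53 mRNA by TaqMan qRT-PCR (Fluidigm), normalized to ACTB, GAPDH, POLR2A; fitted bidirectionally versus DMSO.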

Read-out in test [10]: UDP glucuronosyltransferase (UGT1A1), UGT1A1 (gene 54658)
As to the kind of experiment: LTEA_HepaRG_UGT1A1: Life Technologies and Expression Analysis (LTEA) Assay for UDP glucuronosyltransferase (UGT1A1) using HepaRG (AID 2283538). The following applies: mRNA level, 48 h; actives raise or lower the signal. An outline of the steps: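 HepaRG cells, 0.5% DMSO vehicle, 48 h exposure in serum-free induction medium to 8-point half-log series topping at 100 uM, in duplicate. UGT1A1 mRNA by Fluidigm qRT-PCR, normalized to ACTB/GAPDH/POLR2A; bidirectional fit versus DMSO.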

Read-out in test [11]: UDP glucuronosyltransferase (UGT1A6), UGT1A6 (gene 54578)
As to the kind of experiment: LTEA_HepaRG_UGT1A6: Life Technologies and Expression Analysis (LTEA) Assay for UDP glucuronosyltransferase (UGT1A6) using HepaRG (AID 2283539). The following applies: mRNA level, 48 h; actives raise or lower the signal. An outline of the steps:
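Endpoint is UGT1A6 transcript induction or loss in a human liver cell line, quantified by TaqMan qRT-PCR 48 h after dosing. Concentrations ran from 100 uM downward in half-log steps in 0.5% DMSO; activity was fitted in both directions versus vehicle.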

Read-out in test [12]: X-box binding protein 1 (XBP1), XBP1 (gene 7494)
The test can be described thus: LTEA_HepaRG_XBP1: Life Technologies and Expression Analysis (LTEA) Assay for X-box binding protein 1 (XBP1) using HepaRG (AID 2283540). The following applies: mRNA level, 48 h; actives raise or lower the signal. Summed up: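 Human HepaRG monolayers receive test chemical for 48 h across an eight-point half-log series starting at 100 uM. XBP1 mRNA gain or loss is scored against DMSO by qRT-PCR.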

Test [13] in a line: LTEA_HepaRG_LDH_cytotoxicity: Cytotoxicity Assessment in the Life Technologies and Expression Analysis (LTEA) Assay (AID 2283563; active = hit-call score of the fitted dose curve at least 0.9, where 1 is the maximum). Summed up: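 Human HepaRG hepatic cells are treated with test chemicals for 48 h at up to 100 uM in 0.5% DMSO. Cytotoxicity is scored from medium LDH against the vehicle control.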
The nature of test [14]: TOX21_p53_BLA_p2_viability: Viability Assessment in the Tox21 HCT-116 p53 Agonism Beta-lactamase Assay, Phase 2 (AID 2283591; active = hit-call score of the fitted dose curve at least 0.9, where 1 is the maximum;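 note: compound exposure lasted 16 h at 37 °C; actives lower the ATP signal meaning cytotoxicity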). Summed up:
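HCT-116 p53-bla cells (4000/well) rested 5 h at 37C, then received compounds in DMSO (217-fold dilution) for 16 h at 37C, 5% CO2. After the CCF4 read, CellTiter-Glo was added; ATP luminescence was read after 30 min at room temperature.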

The target in test [15] is Cellular tumor antigen p53 (Homo sapiens) (UniProt P04637). The test can be described thus: TOX21_p53_BLA_p2_ratio: Tox21 HCT-116 p53 Agonism Beta-lactamase Assay, Ratio, Phase 2 (AID 2283592; active = hit-call score of the fitted dose curve at least 0.9, where 1 is the maximum). Summed up:
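An inducible beta-lactamase reporter in HCT116 cells signals p53 pathway activation. After 16 h chemical exposure at 37C, cells load CCF4-AM substrate for 2 h at room temperature; activity is the cleaved/uncleaved emission ratio relative to DMSO.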

A short description of test [16]: TOX21_p53_BLA_p3_viability: Viability Assessment in the Tox21 HCT-116 p53 Agonism Beta-lactamase Assay, Phase 3 (AID 2283593; active = hit-call score of the fitted dose curve at least 0.9, where 1 is the maximum;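 note: cells exposed to compound for 16 h before reading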). Summed up: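 HCT-116 cells (4000/well) rested 5 h at 37C, then got DMSO compounds by pin tool (217-fold dilution) for 16 h at 37C, 5% CO2. After the bla read, CellTiter-Glo was added and luminescence read at 30 min, room temperature.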
Test [17] concerns the target Cellular tumor antigen p53 (Homo sapiens) (UniProt P04637). As to the kind of experiment: TOX21_p53_BLA_p3_ratio: Tox21 HCT-116 p53 Agonism Beta-lactamase Assay, Ratio, Phase 3 (AID 2283596; active = hit-call score of the fitted dose curve at least 0.9, where 1 is the maximum). An outline of the steps:
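HCT116 p53-bla cells (4000/well) given compound in DMSO (217-fold dilution) after 5 h, incubated 16 h at 37C. CCF4-AM substrate 2 h at room temperature; 460/530 nm emission ratio, gain fitted against DMSO.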

Results filed as inconclusive are left out. Activity calls are given as the source filed them. Rule for the calls, unless noted: active = hit-call score of the fitted dose curve at least 0.9, where 1 is the maximum; inactive = score below 0.9.

One may read the AC50 as the midpoint of the concentration-response curve, whichever way the signal moves.

Sequence of Signal transducer and activator of transcription 3 (Homo sapiens) (P40763 whole entry, looked up): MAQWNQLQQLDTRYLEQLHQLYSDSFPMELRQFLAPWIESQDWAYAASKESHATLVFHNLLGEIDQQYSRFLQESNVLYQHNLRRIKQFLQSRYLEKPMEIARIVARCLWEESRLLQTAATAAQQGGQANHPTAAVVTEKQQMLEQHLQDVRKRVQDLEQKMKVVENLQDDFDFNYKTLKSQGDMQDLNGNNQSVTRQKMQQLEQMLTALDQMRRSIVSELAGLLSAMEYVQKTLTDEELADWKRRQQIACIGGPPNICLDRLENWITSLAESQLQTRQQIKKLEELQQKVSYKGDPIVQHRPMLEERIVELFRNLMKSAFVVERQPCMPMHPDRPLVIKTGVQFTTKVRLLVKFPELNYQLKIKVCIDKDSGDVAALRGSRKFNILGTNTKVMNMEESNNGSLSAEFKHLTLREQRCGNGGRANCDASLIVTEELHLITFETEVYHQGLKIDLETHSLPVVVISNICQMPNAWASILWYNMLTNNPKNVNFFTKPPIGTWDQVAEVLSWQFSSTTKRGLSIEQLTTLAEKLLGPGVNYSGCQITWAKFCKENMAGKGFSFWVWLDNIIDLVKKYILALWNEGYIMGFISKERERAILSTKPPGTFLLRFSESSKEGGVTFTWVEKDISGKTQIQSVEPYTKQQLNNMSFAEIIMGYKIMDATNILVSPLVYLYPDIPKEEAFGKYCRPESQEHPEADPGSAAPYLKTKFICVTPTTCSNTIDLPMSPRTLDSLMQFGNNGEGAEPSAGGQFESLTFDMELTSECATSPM
Sequence of Nuclear factor erythroid 2-related factor 2 (Homo sapiens) (Q16236 whole entry, looked up): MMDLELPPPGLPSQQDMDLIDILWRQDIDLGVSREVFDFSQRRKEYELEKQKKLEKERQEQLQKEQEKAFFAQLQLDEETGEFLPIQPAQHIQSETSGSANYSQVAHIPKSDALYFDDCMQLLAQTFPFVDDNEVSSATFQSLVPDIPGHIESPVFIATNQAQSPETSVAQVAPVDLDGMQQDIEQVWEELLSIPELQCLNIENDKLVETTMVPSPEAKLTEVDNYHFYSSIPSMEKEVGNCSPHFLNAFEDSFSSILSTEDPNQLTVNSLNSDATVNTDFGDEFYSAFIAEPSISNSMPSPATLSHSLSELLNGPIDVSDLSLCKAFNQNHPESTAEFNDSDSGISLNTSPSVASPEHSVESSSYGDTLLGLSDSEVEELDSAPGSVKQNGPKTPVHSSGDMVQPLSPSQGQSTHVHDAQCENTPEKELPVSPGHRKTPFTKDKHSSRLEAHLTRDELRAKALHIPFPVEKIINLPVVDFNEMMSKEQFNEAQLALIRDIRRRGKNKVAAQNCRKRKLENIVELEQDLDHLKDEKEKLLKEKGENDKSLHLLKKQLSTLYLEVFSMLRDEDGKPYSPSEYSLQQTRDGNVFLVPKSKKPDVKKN
Sequence of Cellular tumor antigen p53 (Homo sapiens) (P04637 whole entry, looked up): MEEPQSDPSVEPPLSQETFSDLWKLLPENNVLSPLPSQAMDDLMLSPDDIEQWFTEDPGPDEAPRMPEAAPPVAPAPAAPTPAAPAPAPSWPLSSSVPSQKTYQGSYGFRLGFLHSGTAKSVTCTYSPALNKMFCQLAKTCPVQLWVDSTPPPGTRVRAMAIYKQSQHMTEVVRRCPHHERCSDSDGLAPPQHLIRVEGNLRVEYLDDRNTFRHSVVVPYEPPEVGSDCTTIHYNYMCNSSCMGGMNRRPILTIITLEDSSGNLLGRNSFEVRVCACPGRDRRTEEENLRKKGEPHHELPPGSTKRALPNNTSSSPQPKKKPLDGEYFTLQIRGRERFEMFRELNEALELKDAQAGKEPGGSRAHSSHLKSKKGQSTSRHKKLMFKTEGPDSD

Turning to `CCCCC(CC)COC(=O)CCCCCCCC(=O)OCC(CC)CCCC` (stereo not drawn), the outcome in [1], in [2], in test [3], in [4], in test [5] and in test [6] was inactive. For the same molecule, the molecule was classed as inactive in [7], in test [8], in test [9], in test [10], in test [11] and in test [12]. Further, the molecule was classed as inactive in test [13], in [14], in test [15], in test [16] and in [17].
Turning to `CC(N)=O`, the call in [1], in test [2], in test [3], in [4], in test [5] and in test [6] was inactive. For the same molecule, the call in [7], in test [10], in test [11], in test [12] and in test [13] was inactive. Also, the AC50 in test [8] is 243 nM (active).
Turning to `CCCC(=O)O`, the molecule was classed as inactive in test [1], in test [2], in test [3], in test [4], in test [5] and in test [6]. Also, the molecule was classed as inactive in test [7], in test [8], in test [10], in [11], in test [12] and in test [13].
In the case of `CCOCCOCCO`, the call in test [1], in test [2], in test [3], in test [4], in [5] and in [6] was inactive. For the same molecule, the call in test [7], in [8], in test [9], in [10], in [11] and in test [12] was inactive. The result in [13], in test [14], in test [15], in [16] and in test [17] was inactive.
